Source: PubChem BioAssay (EPA / NIEHS)
Inconclusive results are not listed. Calls of active or inactive are those of the source. How the source made its calls: active means hit-call score of the fitted dose curve at least 0.9, where 1 is the maximum; inconclusive means response in the unintended direction; inactive means score below 0.9.

Target: Retinoic acid receptor RXR-alpha (Homo sapiens) (UniProt P19793)
Experiment: ATG_RXRa_TRANS: Attagene TRANS-FACTORIAL HepG2 Assay for human Retinoid X Receptor alpha (RXRa) (AID 2283012)
Description: ATG_TRANS is a cell-based, multiplexed-readout assay that uses HepG2, a human liver cell line, with measurements taken at 24 hours after chemical dosing in a 24-well plate.ATG_RXRa_TRANS is one of 30 assay component(s) measured or calculated from the ATG_TRANS assay. It is designed to make measurements of mRNA induction, a form of inducible reporter, as detected with fluorescence intensity signals by Reverse transcription polymerase chain reaction (RT-PCR) and Capillary electrophoresis technology.Data from the assay component ATG_RXRa_TRANS was analyzed into 1 assay endpoint. This assay endpoint, ATG_RXRa_TRANS, was analyzed in the positive analysis fitting direction relative to DMSO as the negative control and baseline of activity. Using a type of inducible reporter, measures of mRNA for gain-of-signal activity can be used to understand the reporter gene at the transcription factor-level as they relate to the gene RXRA. Furthermore, this assay endpoint can be referred to as a primary readout, because this assay has produced multiple assay endpoints where this one serves a reporter gene function. To generalize the intended target to other relatable targets, this assay endpoint is annotated to the nuclear receptor intended target family, where the subfamily is non-steroidal.
Human liver HepG2 cells are transiently transfected with multiple reporter transcription units (MRTUs) in 6-well plates using FuGene 6 reagent (Roche; 3 ml FuGene/1 mg DNA). The MRTU constructs are regulated by a cis-regulating element (promoter). […] A major difference between the CIS and TRANS system is that in CIS activities of endogenous TFs are measured, whereas the TRANS assay evaluates changes in activities of exogenous, chimeric NR-Gal4 proteins. […] At the end of 24 hour incubation, total RNA was isolated using TriZol reagent (Invitrogen). The isolated RNA is then reverse-transcribed using oligo(dT) primer and Mo-MLV reverse transcriptase (Invitrogen) with DNAse I (Ambion) treatment for 30 min. The one-tenth of the produced cDNA was amplified by PCR using Taq DNA polymerase (Invitrogen) and two reporter sequence-specific primers. The PCR products were fluorescently labeled by primer extension with 6-arboxyfluorescein (6-FAM) 5'-labeled reporter sequence-specific primer (2 min at 95 C, 20 s at 68 C and 10 min at 72 C) and these products were digested with 5U of HpaI (New England Biolabs) for 2h at 37 C. The fragments were purified using Qiaquick PCR columns (Qiagen), analyzed on an ABI 3130xL genetic analyzer (Applied Biosystems) with peak positions identified by using a set of X-rhodamine (ROX)-labeled MapMarker1000 molecular weight standards (BioVentures). The raw capillary electrophoresis data was processed using Attagraph software (Attagene).

Chain of Retinoic acid receptor RXR-alpha (Homo sapiens) (P19793 whole entry, looked up): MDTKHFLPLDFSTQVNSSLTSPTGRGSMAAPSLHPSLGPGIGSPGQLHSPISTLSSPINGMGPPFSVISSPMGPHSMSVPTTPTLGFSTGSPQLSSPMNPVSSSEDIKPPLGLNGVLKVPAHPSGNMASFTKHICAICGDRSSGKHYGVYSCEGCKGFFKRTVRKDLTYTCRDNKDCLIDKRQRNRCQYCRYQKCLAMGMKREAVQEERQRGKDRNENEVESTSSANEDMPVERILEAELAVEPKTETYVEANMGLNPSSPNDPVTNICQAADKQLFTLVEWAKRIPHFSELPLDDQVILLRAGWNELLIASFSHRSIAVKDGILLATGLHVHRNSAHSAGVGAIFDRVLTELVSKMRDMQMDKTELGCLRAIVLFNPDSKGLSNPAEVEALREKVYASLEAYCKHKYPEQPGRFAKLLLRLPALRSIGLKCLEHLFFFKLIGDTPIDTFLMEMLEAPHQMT

SMILES | outcome
O=C(O)C(Br)Br | inactive
O=C(O)CCCc1ccc(N(CCCl)CCCl)cc1 | inactive
O=c1c2ccccc2c(=O)c2c1cc(Cl)c1[nH]c3c([nH]c12)c(Cl)cc1c(=O)c2ccccc2c(=O)c13 | inactive
O=c1[nH]c(Cl)c(Cl)cc1Cl | inactive
C=CC(=O)OCCCCOC(=O)C=C | inactive
C[C@]12CC[C@H]3[C@@H](CC[C@@]45O[C@@H]4C(O)=C(C#N)C[C@]35C)[C@@H]1CC[C@@H]2O | inactive
O=P(O)(Oc1ccccc1)Oc1ccccc1 | inactive
CC(C)C#N | inactive
N#CC(c1ccccc1)c1ccccc1 | inactive
C=CCc1ccc(OC(=O)Cc2ccccc2)c(OC)c1 | inactive
C=CCN(CC=C)C(=O)C(Cl)Cl | inactive
CC(C)C(=O)Cl | inactive
Nc1c(Cl)c(Cl)c(Cl)c(Cl)c1Cl | inactive
O=C(NCNC(=O)NC1C(=O)NC(=O)N1CO)NC1C(=O)NC(=O)N1CO (stereo not given) | inactive
CC1OC(C)OC(C)O1 (stereo not given) | inactive
C=C(Cl)CCl | inactive
O=[N+]([O-])c1ccc(Cl)cc1 | inactive
CCOP(=O)(OCC)OCC | inactive
CCCCCCCCCCCCCCCC[N+](C)(C)C | inactive
Cc1ccc(C)c2ccccc12 | inactive

SMILES | outcome
CCC(=O)c1ccc(Cl)cc1 | inactive
CCc1cc(C)cc(CC)c1-c1c(OC(=O)C(C)(C)C)n2n(c1=O)CCOCC2 | inactive
c1cc(OCC2CO2)ccc1Cc1ccc(OCC2CO2)cc1 (stereo not given) | inactive
N#CCCCl | inactive
CC(C)(c1cc(Cl)c(O)c(Cl)c1)c1cc(Cl)c(O)c(Cl)c1 | inactive
O=C(CCN1CC1)OCC(CO)(COC(=O)CCN1CC1)COC(=O)CCN1CC1 | inactive
O=[N+]([O-])c1cc([N+](=O)[O-])c2ccccc2c1 | inactive
Nc1ccc(-c2ccc(N)c(N)c2)cc1N | inactive
Nc1ccc([N+](=O)[O-])cc1N | inactive
CCOP(=O)(OCC)Oc1ccc([N+](=O)[O-])cc1 | inactive
C=COCCCl | inactive
O=C(NC(=O)c1c(F)cccc1F)Nc1ccc(Oc2ccc(C(F)(F)F)cc2Cl)cc1F | inactive
c1ccc(Nc2ccc3ccccc3c2)cc1 | inactive
Oc1cc(Cl)ccc1Cl | inactive
CNC(=O)Oc1cc(C)c(SC)c(C)c1 | inactive
CC(Cc1ccc(C(C)(C)C)cc1)CN1C[C@@H](C)O[C@@H](C)C1 (stereo not given in full) | inactive
O=C(O)COc1ccccc1 | inactive
[Cl-].[Cl-].[Cl-].[Yb+3] | inactive
Cc1ccccc1CCl | inactive
N#CCCCCC#N | inactive
